Most compounds without a hit are left out; they make up all but 11% or so of the library.
HEK293 tox = Cytotoxic Profiling in HEK 293 Cell Line of Diverse Libraries Using Quantitative High-Throughput Screening | HEK 293 viability, ATP luminescence (CellTiter-Glo), 48-72 h | 94,000 compounds, 6.6% hits | Potency, µM (titrated, usually from 115 µM), for the others: at the top dose activity change, negative = cytotoxicity, actives largely listed as inhibitors | AID 1345083, 2018; also: % is scaled to controls: 0 for no effect and ±100 for the full control effect; nearly all actives have a fitted effect of over 60% in size
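Cells seeded first (HEK 293, 250 cells/well), then compound added by pintool. Incubation ran 48 or 72 hr at 37 degree Celsius. CellTiter-Glo was added and luminescence imaged after 10 min at room temperature.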
NPR1 antag = Natriuretic polypeptide receptor (hNpr1) antagonism - Primary qHTS | 76,000 compounds, 1.6% hits | AID 1347048, 2019 | HEK293 hNpr1 GloSensor cGMP, ANP-stimulated luminescence | Potency, µM (highest dose often 46.3 µM), inactives show at the top dose activity change, negative = inhibition, actives largely listed as inhibitors | Atrial natriuretic peptide receptor 1 (Homo sapiens), P16066; calls by dose curve; also: % is scaled to controls: 0 for no effect and ±100 for the full control effect; nearly all actives have a fitted effect of over 60% in size
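HEK293 cells stably expressing human Npr1 and cGMP GloSensor pGS-40F, loaded 2 h with 2% GloSensor reagent, given compound 30 min at room temperature. Luminescence read before and 20 min after 0.1 nM hNppA.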
3T3 cytotox = Cytotoxic Profiling in NIH 3T3 Cell Line of Diverse Libraries Using Quantitative High-Throughput Screening; AID 1345082, 2018; NIH 3T3 viability, CellTiter-Glo ATP luminescence, 48-72 h; 94,000 compounds, 4.3% hits; Potency, µM (series often up to 96.7 µM), without a hit: at the highest dose activity change, negative = cytotoxicity, usual class: inhibitors; also: % is scaled to controls: 0 for no effect and ±100 for the full control effect; nearly all actives have a fitted effect of over 55% in size
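Cells were seeded at 400 per well, treated with pin-transferred compound, and kept 48 or 72 hr at 37 °C before CellTiter-Glo addition and luminescence imaging of cellular ATP.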
FLuc inh-1 = Firefly luciferase inhibition profiling of diverse chemical library using quantitative high-throughput screening; 76,000 compounds, 2.5% hits; purified P. pyralis luciferase, luminescence, biochemical; Potency, µM (series often up to 115 µM), hits mostly inhibitors; also: % is scaled to controls: 0 for no effect and ±100 for the full control effect; nearly all actives have a fitted effect of over 65% in size
Target sequence (P08659 whole entry, looked up): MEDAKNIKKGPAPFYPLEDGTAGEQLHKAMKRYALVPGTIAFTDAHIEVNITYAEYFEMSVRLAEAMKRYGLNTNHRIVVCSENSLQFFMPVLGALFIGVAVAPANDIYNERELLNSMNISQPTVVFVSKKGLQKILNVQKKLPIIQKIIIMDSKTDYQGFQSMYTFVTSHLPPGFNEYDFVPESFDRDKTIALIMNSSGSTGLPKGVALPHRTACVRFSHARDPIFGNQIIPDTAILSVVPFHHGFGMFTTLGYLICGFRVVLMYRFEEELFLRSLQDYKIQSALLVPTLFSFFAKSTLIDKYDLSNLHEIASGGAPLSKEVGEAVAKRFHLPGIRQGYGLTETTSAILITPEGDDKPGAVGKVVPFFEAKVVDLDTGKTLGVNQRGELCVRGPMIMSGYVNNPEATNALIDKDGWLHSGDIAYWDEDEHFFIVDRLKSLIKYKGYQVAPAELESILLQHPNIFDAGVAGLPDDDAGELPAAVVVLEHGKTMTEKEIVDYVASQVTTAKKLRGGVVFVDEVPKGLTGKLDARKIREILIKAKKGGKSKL
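Biochemical qHTS: compound (6-point titration) added to 10uM D-luciferin plus 10uM ATP in Tris acetate pH 7.5 buffer with Mg, Tween-20 and BSA, then purified enzyme at 10nM; light output imaged.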
FLuc SDR -ATP = Firefly luciferase (FLuc-C-HiBiT) SDR gain of signal screen - without ATP | shares compounds with FLuc inh-1 | Purified FLuc-C-HiBiT, Nano-Glo HiBiT luminescence, no ATP | Potency, µM (series often up to 32.7 µM), inactives show at the highest dose activation (signal gain), most hits filed as activators | 1,300 compounds, 7.8% hits | AID 1963318, 2024; also: nearly all actives have a fitted effect of over 55% in size
FLuc SDR ATP = Firefly luciferase (FLuc-C-HiBiT) SDR gain of signal screen - plus ATP | shares compounds with FLuc inh-1 | purified FLuc-C-HiBiT + ATP, HiBiT complementation luminescence | Potency, µM (highest dose often 32.7 µM), for the others: top-dose activation (gain of signal), actives largely listed as activators | 1,300 compounds, 8.7% hits;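 also: signal reports ligand binding via conformational change of the enzyme rather than luciferase catalysis; % of control where 0% means no effect; nearly all actives have a fitted effect of over 55% in size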
FLuc inh-2 = Firefly luciferase (FLuc-C-HiBiT) enzymatic inhibition screen - Functional assay; AID 1963320, 2024; 1,300 compounds, 42% hits; Potency, µM (series often up to 32.7 µM), without a hit: at the highest dose activity change, negative = inhibition, hits mostly inhibitors; shares compounds with FLuc inh-1; purified FLuc-C-HiBiT enzyme, luciferin luminescence; also: % is scaled to controls: 0 for no effect and ±100 for the full control effect; nearly all actives have a fitted effect of over 70% in size
* marks the source's active call; other numbers are inactive results; [ ] = another dose, or the depositor's remark. Unless noted, calls follow the shape of the dose curve; as a rule, active = well fitted curve in the direction sought with a large enough effect; inconclusive = small, poorly fitted or top-dose-only effect, or another doubt; inactive = no such curve, though single readings can be large; an effect the other way counts as inactive or inconclusive. Potency is read from the fitted curve at half-maximal effect.

What do the screens show for `Cc1ccc(Cl)cc1-n1ncc2c(N3CCC(C)CC3)ncnc21`?
FLuc SDR -ATP: 12.6%; FLuc SDR ATP: 8.0%; FLuc inh-2: -8.0%

How did CC(C)NC(=O)N1CC[C@H](n2c(=O)n(C)c3cccnc32)C1 do in these assays?
HEK293 tox: 1.0%; 3T3 cytotox: inactive

Results for O=C1NC2(CCN(CC3CC3)CC2)COc2ccccc21 ?
HEK293 tox: inconclusive; NPR1 antag: 5.5%[70.6 µM]; 3T3 cytotox: inconclusive; FLuc inh-1: inactive

How did COc1cccc(CN2CCCC(NC(=O)Nc3ccccc3OC)C2)c1 (stereo not drawn) do in these assays?
HEK293 tox: -27.7%; NPR1 antag: -0.1%; 3T3 cytotox: -21.9%; FLuc inh-1: inactive

Results for CC(C)(C)C(=O)Nc1ccc(-c2nc3ccccc3s2)cc1 ?
FLuc SDR -ATP: 0.0785µM*; FLuc SDR ATP: 0.0442µM*; FLuc inh-2: 0.0197µM*

Results for OC1CN(Cc2ccc(-c3cnc4c(OCc5ccccc5)nccn34)cc2)C1 ?
HEK293 tox: inconclusive; NPR1 antag: -27.4%[70.6 µM]; 3T3 cytotox: 89.1µM*; FLuc inh-1: 5.01µM*; FLuc SDR -ATP: 25.9%[49.3 µM]; FLuc SDR ATP: inconclusive; FLuc inh-2: inconclusive

How did CC(=O)N1CCNc2cc(-c3cccc(F)c3)ncc2C1 do in these assays?
FLuc SDR -ATP: 20.8%[65.7 µM]; FLuc SDR ATP: 16.4%[65.7 µM]; FLuc inh-2: inconclusive

What do the screens show for `CCOP(=O)(Cc1ccc(-c2nc3ccccc3s2)cc1)OCC`?
FLuc SDR -ATP: 17.4%; FLuc SDR ATP: 15.5%; FLuc inh-2: inconclusive

How did CCOC(=O)c1ccc(NC2SC(=O)N(Cc3cccc(C(=O)O)c3)C2=O)cc1 (stereo not drawn) do in these assays?
FLuc SDR -ATP: 14.3%; FLuc SDR ATP: inconclusive; FLuc inh-2: inconclusive

How did Cc1noc(C)c1S(=O)(=O)N1CCOc2ccc(CN3CCOCC3)cc2C1 do in these assays?
HEK293 tox: -12.2%; 3T3 cytotox: -35.0%

What do the screens show for `Cc1ccc2nc(C3CCN(Cc4ccccc4)CC3)[nH]c(=O)c2c1`?
HEK293 tox: -7.4%; NPR1 antag: 2.9%; 3T3 cytotox: 3.0%; FLuc inh-1: inactive

How did COc1ccc(CN(C)Cc2cccc(C(F)(F)F)c2)cc1 do in these assays?
HEK293 tox: inconclusive; 3T3 cytotox: -9.1%[138 µM]

Results for O=C1c2cnc(-c3cc4ccccc4o3)nc2OCCN1Cc1ccccc1 ?
HEK293 tox: inconclusive; NPR1 antag: 8.91µM*; 3T3 cytotox: inconclusive; FLuc inh-1: 0.1µM*; FLuc SDR -ATP: inconclusive; FLuc SDR ATP: inconclusive; FLuc inh-2: 1.61µM*

Results for CCc1nc2c(c(-c3ccc(Cl)cc3)n1)CN(Cc1ccccn1)CC2 ?
HEK293 tox: 0.0%; NPR1 antag: 2.2%; 3T3 cytotox: -19.8%; FLuc inh-1: inactive

Results for O[C@H]1[C@H](NCc2ccccc2)[C@H]2CO[C@H](O2)[C@@H]1Sc1ccccc1 ?
HEK293 tox: inconclusive; NPR1 antag: 2.3%[70.6 µM]; 3T3 cytotox: -12.2%[138 µM]; FLuc inh-1: inactive

What do the screens show for `COc1cccc(CN2CCNc3cc(-c4ccnc(C)c4)ncc3C2)c1`?
HEK293 tox: 70.8µM*; NPR1 antag: -3.7%[70.6 µM]; 3T3 cytotox: inconclusive; FLuc inh-1: 14.1µM*; FLuc SDR -ATP: 16.5%[49.3 µM]; FLuc SDR ATP: 16.4%[49.3 µM]; FLuc inh-2: inconclusive

What do the screens show for `COc1ccc(-c2cn3c(n2)CO[C@@H](CNC2CCOCC2)C3)cc1`?
HEK293 tox: -7.0%[172 µM]; NPR1 antag: 2.6%[70.6 µM]; 3T3 cytotox: -11.8%[138 µM]; FLuc inh-1: inactive

What do the screens show for `COc1ccccc1C(=O)N1CCCN(c2cc(-c3ccc(Cl)cc3)[nH]n2)CC1`?
HEK293 tox: inconclusive; NPR1 antag: inconclusive; 3T3 cytotox: inconclusive; FLuc inh-1: inactive

How did O=C(C1CCCN([S+](=O)([O-])c2cccc(C(F)(F)F)c2)C1)N1CCC(N2CCOC2=O)CC1 (stereo not drawn) do in these assays?
HEK293 tox: inconclusive; 3T3 cytotox: -34.7%

Results for CNC(=O)N1CCC(OC2CCN(Cc3ccccc3)CC2)CC1 ?
HEK293 tox: 5.7%; NPR1 antag: -0.1%; 3T3 cytotox: -13.4%; FLuc inh-1: inactive

How did O=C(c1nc(-c2ccc(Cl)cc2)c2cnccn12)N1CCOCC1 do in these assays?
HEK293 tox: inconclusive; NPR1 antag: 20.1%[70.6 µM]; 3T3 cytotox: -24.8%[138 µM]; FLuc inh-1: inactive

Results for CCCCCc1nn2cc(-c3ccccc3)nc2s1 ?
FLuc SDR -ATP: inconclusive; FLuc SDR ATP: inconclusive; FLuc inh-2: 0.624µM*

Results for Cc1cc(-c2cc3c(cn2)CN(Cc2nccn2C)CCN3)ccn1 ?
FLuc SDR -ATP: 17.6%[49.3 µM]; FLuc SDR ATP: 12.6%[49.3 µM]; FLuc inh-2: inconclusive

Results for CC(C)N1C[C@H](Oc2ccccc2)[C@@H]1C1CCN(C(=O)c2cccc(C#N)c2)CC1 ?
HEK293 tox: inactive; 3T3 cytotox: -12.6%

Results for Cc1ccc(-c2nc(-c3ccccn3)no2)cc1Cl ?
FLuc SDR -ATP: 4.42µM*; FLuc SDR ATP: inconclusive; FLuc inh-2: 0.624µM*

What do the screens show for `COc1ccc(-c2cc(N3CCN(C(=O)Cc4ccc(F)cc4)CC3)n[nH]2)cc1`?
HEK293 tox: 2.0%; NPR1 antag: -2.0%; 3T3 cytotox: -11.5%; FLuc inh-1: inactive

Results for O=C(Cc1ccncc1)N1CCC2(CC1)NCCc1c2[nH]c2ccccc12 ?
HEK293 tox: -4.6%; NPR1 antag: 5.2%; 3T3 cytotox: -28.1%; FLuc inh-1: inactive

Results for COc1ccc(NC(=O)Cn2c(SCc3ccc(C)cc3)nc3cccnc32)cc1OC ?
FLuc SDR -ATP: 1.4µM*; FLuc SDR ATP: inconclusive; FLuc inh-2: 0.7µM*

Assay outcomes: PubChem BioAssay, National Center for Advancing Translational Sciences (NCATS)
